Shiga toxin inh = Shiga toxin inhibition | Vero cells, Shiga toxin protein synthesis inhibition reporter | inhibition, % at 38.7 µM | 290,000 compounds, 9.2% hits | AID 2315; in the data active = inhibition mostly above about 28%, no sharp cut-off; inactive = mostly below about 43%; note: 0% is about no effect
LmPK inhibitor = blocks Leishmania mexicana pyruvate kinase activity | 290,000 compounds, 0.37% hits | Q27686 | purified LmPK, Kinase-Glo ATP luminescence, 1 h | Potency, µM (highest dose often 57.5 µM), inactives show at the top dose activity change, negative = inhibition, hits mostly inhibitors; note: potency is the fitted concentration of half-maximal effect; % is set by controls: 0 for no effect and ±100 for the full control effect
Target sequence (Q27686 whole entry, looked up): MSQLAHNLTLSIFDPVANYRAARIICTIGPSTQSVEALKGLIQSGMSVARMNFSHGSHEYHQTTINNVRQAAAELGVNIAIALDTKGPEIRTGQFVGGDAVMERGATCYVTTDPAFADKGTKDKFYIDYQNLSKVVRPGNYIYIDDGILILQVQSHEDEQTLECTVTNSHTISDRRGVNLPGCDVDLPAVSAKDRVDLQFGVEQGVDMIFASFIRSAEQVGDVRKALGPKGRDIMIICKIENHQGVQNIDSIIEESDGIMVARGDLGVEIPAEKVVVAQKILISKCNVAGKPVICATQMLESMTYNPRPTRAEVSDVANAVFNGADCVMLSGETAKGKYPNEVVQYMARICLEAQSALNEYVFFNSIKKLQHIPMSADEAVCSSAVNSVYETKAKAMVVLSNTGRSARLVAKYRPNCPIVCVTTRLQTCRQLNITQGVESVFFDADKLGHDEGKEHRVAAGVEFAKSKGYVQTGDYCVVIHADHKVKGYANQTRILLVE
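0.1 nM LmPK, 0.5 mM PEP, 0.1 mM ADP; 50 mM imidazole pH 7.2, 7 mM MgCl2, 50 mM KCl; 1 h RT. Kinase-Glo luminescence readout, normalized to no-enzyme (full inhibition) and uninhibited wells.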
SARS PLP yeast = SARS-CoV PLP inhibition in yeast; S. cerevisiae expressing SARS-CoV PLpro, growth rescue; Potency, µM (titrated, usually from 32.9 µM), inactives show top-dose activity, positive = growth rescue, actives largely listed as activators; 330,000 compounds, 0.19% hits; calls by dose curve; note: potency is the fitted concentration of half-maximal effect; 0% is about no effect; nearly all actives have a fitted effect of over 55% in size
Cycloheximide cs = counter-screen hit for Shiga toxin inhibitors, cycloheximide. 300,000 compounds, 12% hits. cell reporter, cycloheximide protein synthesis inhibition counterscreen. AID 2314. max response, %; in the data active = max response mostly above about 13%, no sharp cut-off; inactive = mostly below about 14%; note: read at 38.3 µM for the half of the compounds with a filed dose; 0% is about no effect
TbPYK inhibitor = blocks Trypanosoma brucei pyruvate kinase | Q57TT1 | TbPYK enzyme, Kinase-Glo Plus ATP luminescence, 45 min | Potency, µM (series often up to 76.8 µM), for inactives: at the top dose activity, negative = inhibition, hits mostly inhibitors | 410,000 compounds, 0.12% hits; note: potency is the fitted concentration of half-maximal effect; % is set by controls: 0 for no effect and ±100 for the full control effect; nearly all actives have a fitted effect of over 50% in size
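ADP (130 uM final) triggers the TbPYK reaction after compound addition; incubation is 45 min at room temperature. Kinase-Glo Plus is then added and luminescence imaged. Normalized data are fitted to concentration-effect curves.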
NS1 inh = blocks influenza NS1 protein function; 270,000 compounds, 0.4% hits; AID 2326; Potency, µM (doses to about 46.1 µM), without a hit: top-dose activity, positive = more growth; calls by dose curve; note: potency is the fitted concentration of half-maximal effect; actives are rising curves; nearly all actives have a fitted effect of over 50% in size
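A cell-based growth assay was used: compounds that relieve NS1-induced slow growth of budding yeast raise OD600. Assay medium was yeast nitrogen base with ammonium sulphate and -URA supplement, pH 6.0, with 2% galactose.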
Numbers without * were called inactive; ? = inconclusive; / = no result given; [ ] = another dose, or the depositor's remark. This is one part of a sample in which hits are shown more often than they occur. Unless noted, calls come from the whole dose curve; as a rule, active = well fitted curve in the direction sought with a large enough effect; inconclusive = small, poorly fitted or top-dose-only effect, or another doubt; inactive = no such curve, though single readings can be large; an effect the other way counts as inactive or inconclusive.

SMILES	Shiga toxin inh	LmPK inhibitor	SARS PLP yeast	Cycloheximide cs	TbPYK inhibitor	NS1 inh
CCCCOCC(O)CCc1n[nH]c(=S)n1-c1ccccc1 (centres undefined)	-13.6	-7.7%	0.7%	-0.6	?	-0.2%
O=NNc1nc2ccccc2n1Cc1ccccc1	11.2	-4.2%	2.9%	-4.1	-13.6%	1.1%
Clc1ccc(Sc2cnc3ccccc3n2)cc1	85.3*	-0.7%	/	38.0*	-0.7%	6.4%
COc1ccc(C2Nc3ccccc3C(=O)N2Cc2ccccc2)cc1COc1ccc(Cl)cc1Cl (centres undefined)	/	/	-7.5%	/	/	/
O=C(Oc1ccc(C(=S)N2CCOCC2)cc1)c1ccccc1	-2.3	-1.7%	-2.5%	15.1	-1.7%	/
N#Cc1nc(COc2ccc(F)cc2)oc1N1CCCCC1	64.9	2.6%	-1.3%	27.2*	-4.6%	-53.7%
C[C@H]1CN([C@@H](C)CO)C(=O)c2cc(NC(=O)C3CCCCC3)ccc2O[C@H]1CN(C)S(=O)(=O)c1ccccc1	/	/	7.9%	/	-0.5%	/
Nc1nc(F)nc2c1ncn2[C@@H]1O[C@H](COP(=O)(O)O)[C@@H](O)[C@@H]1O	/	/	/	/	1.5%	/
O=C(Cc1c[nH]c2ccccc12)OCC(=O)c1ccccc1	5.4	3.1%	-8.5%	48.5*	-10.4%	-18.8%
CCNC(=O)C1CCCN(C(=O)c2cc(F)cc(F)c2)CC1 (centres undefined)	/	/	/	/	4.6%	/
COc1ccc(C2CC2/C(=N/O)c2ccccn2)cc1 (centres undefined)	107.7*	1.9%	?	20.8*	0.1%	/
NCc1nnn(Cc2ccccc2)c1N	/	/	/	/	/	-0.7%
CN(Cc1cn(C)nc1-c1ccccc1F)Cc1nccn1C	-18.1	6.1%	0.4%	-1.0	0.5%	8.0%
COc1ccc(Nc2nnc(SCC(=O)NC(=O)Nc3ccc4c(c3)OCCO4)s2)cc1	40.8	-1.5%	0.9%	14.9*	-11.5%	10.0%
O=C(N/N=C/c1ccsc1)c1ccc2ccccc2n1	73.8*	-1.3%	-10.9%	40.7*	-6.9%	-2.9%
CN(CC(=O)Nc1ccccc1Cl)C(=O)c1cc(-c2cccs2)nn1-c1ccccc1	/	/	-1.1%	/	6.3%	/
CC(C)(O)c1cc2ccc(C#Cc3ccsc3)cc2c(=O)o1	/	/	-1.7%	/	-25.1%	/
Cc1ccccc1-c1nnc(SCc2ccccc2F)o1	86.9*	-7.3%	-22.3%	58.1*	5.7%	-47.9%
CCN(CC)c1ccc(CNc2nc3ccccc3n2C)cc1	43.8*	-2.1%	0.4%	8.2	34.9%	-0.3%
COc1cc(NC(=O)CN2C(=O)C(c3ccc(C)cc3)=NC23CCCCCC3)cc(OC)c1	/	/	/	/	-0.2%	/
N#Cc1ccc(CN2CCN(C(=O)c3cc(Cl)c4c(c3)OCCO4)CC2)cc1	/	/	-7.2%	/	1.5%	/
Cc1ccc(Cc2c(-c3ccc(C#N)cc3)nc3c4ccccc4ccn23)cc1	/	/	/	/	1.8%	/
O=C(Nc1nc2cc3c(cc2s1)OCO3)C1CCCCC1	108.3*	0.4%	-0.1%	89.2*	-3.5%	-13.0%
Cc1ccc(NC(=O)CCC(=O)Nc2ccc(C)cc2)cc1	-13.9	3.1%	11.8%	5.7	0.1%	-2.4%
Cc1nnc(SCc2cc(=O)[nH]c(/N=C(\N)Nc3ccccc3Sc3ccccc3)n2)s1	18.2	2.9%	0.4%	-2.6	5.9%	-1.2%
Cc1ccc(NC(=S)Nc2ccc3cn[nH]c3c2)c(C)c1	20.2	3.8%	1.4%	1.6	-4.5%	/
CC(=O)c1cccc(NC(=O)CCN2C(=O)C3C4CCC(C4)C3C2=O)c1 (centres undefined)	-26.4	-7.1%	11.3%	8.5	1.1%	10.9%
Cc1cccc(NCc2ccccc2)c1	21.7	6.3%	1.1%	5.1	2.1%	2.3%
N#CCCCC#Cc1ccc2c(c1)COc1c3ccccc3nn1-2	/	/	2.7%	/	-15.5%	/
CC(C)CC(=O)Nc1ccc(-c2nc3ccccc3c(=O)[nH]2)cc1	73.3*	-4.1%	2.3%	31.8*	-2.2%	3.4%

Screens: PubChem BioAssay, National Center for Advancing Translational Sciences (NCATS)
